Reference: PubChem BioAssay (Tox21)
Results filed as inconclusive are left out. Activity calls are given as the source filed them. Unless noted, the call rests on the fitted dose curve; in most records, active means well fitted curve in the direction sought with a large enough effect in the repeat runs; inconclusive means weak or mixed curves; inactive means no such curve, though single readings can be large; an effect the other way counts as inactive or inconclusive.

Legend:
[1] = A CellTox Green Cytotoxicity Assay to monitor cytotoxicity in HepG2 cells - 32 hour (AID 1224883); further: nearly all actives have a fitted effect of over 50% in size
How it was run: (§1)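 Measurements at 0, 8, 16, 24, 32 and 40 h of treatment captured CellTox Green fluorescence in HepG2 cells that had been co-plated with reagent and preincubated 5 h at 37 C/5% CO2.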

[2] = A CellTox Green Cytotoxicity Assay to monitor cytotoxicity in HEK293 cells - 8 hour (AID 1224884); further: nearly all actives have a fitted effect of over 35% in size
How it was run: (§2)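 Tox21 screen in HEK293: membrane-impermeant cyanine dye fluoresces on binding dead-cell DNA; compound pinned 5 h post-seeding, plates held at 37 C, signal read repeatedly through 40 h.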

[3] = qHTS RealTime-Glo MT Cell Viability Assay in HepG2 cells - 16 hour (AID 1224885); further: nearly all actives have a fitted effect of over 50% in size
How it was run: (§3)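 Luminescence read-out: viable HepG2 cells reduce a prosubstrate to a NanoLuc substrate, giving a signal proportional to live cell number. Reads taken at 0, 8, 16, 24, 32 and 40 h of compound exposure at 37 C.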

[4] = qHTS RealTime-Glo MT Cell Viability Assay in HEK293 cells - 24 hour (AID 1224886); further: top concentration of the series differs between compounds; nearly all actives have a fitted effect of over 50% in size
How it was run: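 Nonlytic real-time viability readout: viable cells convert prosubstrate to NanoLuc substrate, giving luminescence proportional to live cell number. HEK293, 600 cells/well, compound added after 5 h, continuous culture at 37 C.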

[5] = qHTS RealTime-Glo MT Cell Viability Assay in HEK293 cells - 8 hour (AID 1224887); further: top concentration of the series differs between compounds; nearly all actives have a fitted effect of over 50% in size
How it was run: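 HEK293 + NanoLuc + prosubstrate, 600 cells/well; 5 h, 37 C/5% CO2; compound 23 nL in DMSO by pintool; 37 C; luminescence read at 0, 8, 16, 24, 32 and 40 h time points.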

[6] = A CellTox Green Cytotoxicity Assay to monitor cytotoxicity in HEK293 cells - 16 hour (AID 1224888); further: nearly all actives have a fitted effect of over 35% in size
How it was run: as §2

[7] = qHTS RealTime-Glo MT Cell Viability Assay in HepG2 cells - 0 hour (AID 1224889); further: nearly all actives have a fitted effect of over 50% in size
How it was run: as §3

[8] = A CellTox Green Cytotoxicity Assay to monitor cytotoxicity in HepG2 cells - 8 hour (AID 1224890); further: nearly all actives have a fitted effect of over 45% in size
How it was run: as §1

[9] = qHTS assay to identify small molecule antagonists of the estrogen receptor alpha (ER-alpha) signaling pathway using the BG1 cell line in the presence of 0.1 nM 17-beta-estradiol - cell viability counter screen (AID 1259241); further: nearly all actives have a fitted effect of over 40% in size
How it was run: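 VM7Luc4E2 cells (endogenous full-length ER-alpha, 4xERE-luciferase), cultured 5 days in charcoal-stripped serum, exposed to compounds with 0.1 nM 17beta-estradiol (final) for 22 hr at 37C. Viability read in same wells as live-cell protease fluorescence after 30 min.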

[10] = qHTS assay to identify small molecule antagonists of the androgen receptor (AR) signaling pathway using the MDA cell line in the presence of 0.5 nM R1881 - cell viability counter screen (AID 1259242); further: nearly all actives have a fitted effect of over 45% in size
How it was run: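 Concentration-response screen of compounds for toxicity in MDA-kb2 reporter cells: 16 hr at 37C with 0.5 nM R1881, endpoint live-cell protease fluorescence measured in the reporter wells.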

[11] = biological target: Androgen receptor (Homo sapiens) (UniProt P10275); experiment: qHTS assay to identify small molecule antagonists of the androgen receptor (AR) signaling pathway using the MDA cell line in the presence of 0.5 nM R1881 (AID 1259243); further: nearly all actives have a fitted effect of over 50% in size
Sequence of Androgen receptor (Homo sapiens) (P10275 whole entry, looked up): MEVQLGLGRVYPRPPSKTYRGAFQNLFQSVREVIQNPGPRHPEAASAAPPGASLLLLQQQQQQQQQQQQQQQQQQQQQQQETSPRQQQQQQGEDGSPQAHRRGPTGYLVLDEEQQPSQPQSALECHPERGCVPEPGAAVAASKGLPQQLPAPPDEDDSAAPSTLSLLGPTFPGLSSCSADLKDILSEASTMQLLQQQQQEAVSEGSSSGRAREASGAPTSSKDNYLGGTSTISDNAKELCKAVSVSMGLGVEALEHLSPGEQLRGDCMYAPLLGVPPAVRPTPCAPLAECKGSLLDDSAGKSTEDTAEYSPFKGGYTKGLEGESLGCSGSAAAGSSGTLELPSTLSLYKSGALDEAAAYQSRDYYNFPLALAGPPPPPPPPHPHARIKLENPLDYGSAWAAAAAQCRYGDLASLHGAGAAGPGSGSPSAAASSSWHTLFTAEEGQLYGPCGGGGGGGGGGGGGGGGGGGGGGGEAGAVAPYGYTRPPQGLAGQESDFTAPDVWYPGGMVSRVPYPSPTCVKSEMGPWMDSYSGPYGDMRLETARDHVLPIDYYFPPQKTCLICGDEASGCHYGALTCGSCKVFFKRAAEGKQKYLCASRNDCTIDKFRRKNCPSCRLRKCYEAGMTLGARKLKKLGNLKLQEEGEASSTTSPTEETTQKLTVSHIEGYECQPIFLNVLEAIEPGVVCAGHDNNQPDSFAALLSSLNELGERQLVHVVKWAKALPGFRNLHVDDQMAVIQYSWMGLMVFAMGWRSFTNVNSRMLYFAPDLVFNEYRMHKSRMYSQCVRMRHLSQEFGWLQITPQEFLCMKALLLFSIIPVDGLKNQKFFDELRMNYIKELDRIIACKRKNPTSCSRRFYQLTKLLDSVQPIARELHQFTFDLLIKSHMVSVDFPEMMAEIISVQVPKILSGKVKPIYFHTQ
How it was run: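 With R1881 held at 0.5 nM (final), compound effects on MMTV-luciferase expression in MDA-kb2 cells were scored by luminescence after a 16 hr, 37C incubation.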

[12] = biological target: Estrogen receptor (Homo sapiens) (UniProt P03372); experiment: qHTS assay to identify small molecule antagonists of the estrogen receptor alpha (ER-alpha) signaling pathway using the BG1 cell line in the presence of 0.1 nM 17-beta-estradiol (AID 1259244); further: nearly all actives have a fitted effect of over 50% in size
Sequence of Estrogen receptor (Homo sapiens) (P03372 whole entry, looked up): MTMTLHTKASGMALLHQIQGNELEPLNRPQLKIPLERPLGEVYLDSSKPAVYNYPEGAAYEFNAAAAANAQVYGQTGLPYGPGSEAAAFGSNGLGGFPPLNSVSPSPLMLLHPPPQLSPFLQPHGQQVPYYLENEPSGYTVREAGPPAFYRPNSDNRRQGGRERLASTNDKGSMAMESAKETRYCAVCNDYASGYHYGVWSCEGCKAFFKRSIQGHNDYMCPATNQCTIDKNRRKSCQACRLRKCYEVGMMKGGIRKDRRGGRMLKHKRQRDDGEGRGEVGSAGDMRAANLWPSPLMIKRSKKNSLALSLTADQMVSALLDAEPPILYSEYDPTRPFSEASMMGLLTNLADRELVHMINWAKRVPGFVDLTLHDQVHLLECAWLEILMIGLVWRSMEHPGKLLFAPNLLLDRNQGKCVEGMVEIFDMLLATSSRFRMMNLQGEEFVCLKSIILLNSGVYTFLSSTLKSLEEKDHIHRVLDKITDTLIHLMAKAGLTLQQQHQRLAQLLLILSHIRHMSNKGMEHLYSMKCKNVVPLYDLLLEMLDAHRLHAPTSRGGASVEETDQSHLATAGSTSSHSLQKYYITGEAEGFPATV
How it was run: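 Compounds were tested against 0.1 nM (final) 17beta-estradiol in VM7Luc4E2 cells, which express full-length ER-alpha and an ERE-luciferase reporter; luminescence was recorded following 22 h exposure.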

[13] = qHTS assay to identify small molecule HDAC inhibitors (AID 1259364);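 further: wild-type HCT-116 cells with endogenous class I/II HDAC activity; top concentration of the series differs between compounds; nearly all actives have a fitted effect of over 45% in size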
How it was run: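 Screening used wild-type human colon HCT-116 cells incubated overnight, dosed with compounds for 2 hours, and assayed with a homogeneous luminogenic HDAC I/II reagent for 30 minutes at room temperature.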

[14] = qHTS assay to identify small molecule HDAC inhibitors - cell viability counter screen (AID 1259365)
How it was run: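 Wild-type HCT-116 cells, 1,500/well, cultured overnight, then compound-treated 2 h at 37 C. Viability measured as ATP luminescence with CellTiter-Glo after 30 min at room temperature.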

[15] = qHTS assay to identify small molecule agonists of the sonic hedgehog signaling (Shh) pathway - cell viability counter screen (AID 1259366); further: nearly all actives have a fitted effect of over 50% in size
How it was run: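 NIH/3T3-derived Gli1-Luc reporter cells, 2,000 per well, received compound after 4 h and were treated about 23 h at 37C. Viability measured in the same wells by CellTiter-Fluor fluorescence after 1 h.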

[16] = biological target: Estrogen receptor beta (Homo sapiens) (UniProt Q92731); experiment: qHTS assay to identify small molecule agonists of the estrogen receptor beta (ER-beta) signaling pathway (AID 1259377; active means well fitted activation curve with a large enough effect in the signal ratio in the repeat runs, not every such curve was filed as active; the % refers to the signal ratio)
Sequence of Estrogen receptor beta (Homo sapiens) (Q92731 whole entry, looked up): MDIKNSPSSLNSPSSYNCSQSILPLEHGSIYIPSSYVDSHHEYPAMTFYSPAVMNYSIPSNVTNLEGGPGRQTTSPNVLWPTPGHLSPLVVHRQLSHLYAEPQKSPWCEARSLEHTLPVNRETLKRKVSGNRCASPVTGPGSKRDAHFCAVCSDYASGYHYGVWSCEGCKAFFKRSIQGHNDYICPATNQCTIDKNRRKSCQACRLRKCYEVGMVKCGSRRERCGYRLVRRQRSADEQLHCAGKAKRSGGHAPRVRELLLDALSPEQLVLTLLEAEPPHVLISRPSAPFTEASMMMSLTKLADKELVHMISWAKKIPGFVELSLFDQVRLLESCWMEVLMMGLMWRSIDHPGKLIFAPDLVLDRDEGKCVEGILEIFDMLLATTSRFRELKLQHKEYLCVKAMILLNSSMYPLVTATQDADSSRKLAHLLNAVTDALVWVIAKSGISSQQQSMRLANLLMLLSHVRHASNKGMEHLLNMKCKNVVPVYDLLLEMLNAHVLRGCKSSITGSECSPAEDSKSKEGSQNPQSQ
How it was run: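 ER-beta-UAS-bla HEK293T cells in medium with 2% charcoal-stripped FBS were exposed to compounds for 16 h at 37C. Beta-lactamase reporter activity was read as fluorescence after 2 h with LiveBLAzer B/G FRET substrate at room temperature.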

[17] = qHTS assay to identify small molecule antagonists of the sonic hedgehog signaling (Shh) pathway - cell viability counter screen (AID 1259367); further: nearly all actives have a fitted effect of over 55% in size
How it was run: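 Cytotoxicity was assessed in parallel with Shh reporter activity by measuring live-cell protease fluorescence (CellTiter-Fluor) in NIH/3T3 cells stably carrying Gli1-Luc, treated with compound under conditioned medium stimulation for 23 hr plus 1 hr reagent incubation.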

[18] = qHTS assay to identify small molecule agonists of the sonic hedgehog signaling (Shh) pathway (AID 1259368; calls by dose curve;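 further: NIH/3T3-derived 3T3Gli1-Luc cells carrying a stable Gli1-driven firefly luciferase reporter; series mostly up to about 92 µM; nearly all actives have a fitted effect of over 15% in size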)
How it was run: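 Hedgehog pathway agonism scored by increased firefly luciferase luminescence in 3T3Gli1-Luc cells treated 24 hr at 37 C; detection used a 30 min room-temperature reagent incubation.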

[19] = qHTS assay to identify small molecule antagonists of the sonic hedgehog signaling (Shh) pathway (AID 1259369; calls by dose curve; further: nearly all actives have a fitted effect of over 45% in size)
How it was run: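 NIH/3T3 stable Gli1-Luc clone, 2,000 cells/well, 4hr settle; cpd + conditioned medium 24hr; Luc reagent 30min RT; luminescence.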

[20] = qHTS assay to identify small molecule phospholipidosis (PLD) inducers (AID 1259344; active means well fitted curve in the direction sought with a large enough effect; an effect the other way counts as inactive or inconclusive)
How it was run: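 Cells (HepG2, 900 per well) attach for 4 h, receive LipidTOX Red and compound together, incubate 24 h at 37 C, are fixed 30 min with paraformaldehyde/Hoechst, then imaged at one site per well.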

Measured: Potency

O=C(O)C(=O)Cc1ccccc1
not listed: [17] | [18] | [19] | [20]
inactive: all other assays above

O=C(OCc1ccccc1)C(=O)OCc1ccccc1
not listed: [12] | [19] | [20]
inactive: all other assays above

Cc1cc2cc3c(C)cc(=O)oc3c(C)c2o1
not listed: [11] | [16] | [20]
inactive: all other assays above

COc1ccc(OC)c(Cl)c1
not listed: [12] | [17] | [20]
inactive: all other assays above

On1nnc2ccccc21
not listed: [11] | [16] | [18] | [19] | [20]
inactive: all other assays above

CC(C)N(c1ccccc1)C(C)C
not listed: [11] | [20]
inactive: all other assays above

NC(CO)C(=O)NNCc1ccc(O)c(O)c1O (stereo not given)
not listed: [15] | [16] | [20]
inactive: all other assays above

CCCCCCCCC1CCC(=O)O1 (stereo not given)
not listed: [11] | [20]
inactive: all other assays above

CCCCOC(=O)c1ccccc1
not listed: [16] | [17] | [18] | [20]
inactive: all other assays above

O=C(/N=N/C(=O)OCc1ccccc1)OCc1ccccc1
not listed: [11] | [20]
inactive: all other assays above

CC/C=C\CC1=C(C)CCC1=O
not listed: [12] | [20]
inactive: all other assays above

CC1=CCC(C(C)C)=CC1
not listed: [11] | [16] | [20]
inactive: all other assays above

CO[C@@H]1[C@@H](OC(N)=O)[C@@H](O)[C@H](Oc2ccc3c(O)c(NC(=O)c4ccc(O)c(CC=C(C)C)c4)c(=O)oc3c2C)OC1(C)C
not listed: [11] | [16]
inactive: all other assays above

CC(C)CCCC(C)(C)O
not listed: [11] | [20]
inactive: all other assays above

C=C(C)C1CCC(C)(O)CC1 (stereo not given)
not listed: [20]
inactive: all other assays above

O=C(CCNNC(=O)c1ccncc1)NCc1ccccc1
not listed: [11] | [16] | [17]
inactive: all other assays above

OCCN(CCO)c1cccc(Cl)c1
not listed: [12] | [20]
inactive: all other assays above

C=COCCOCCOCCOC=C
not listed: [12] | [20]
inactive: all other assays above

COc1cc(C(=S)N2CCOCC2)cc(OC)c1OC
not listed: [11]
inactive: all other assays above

CC(C)(C)c1nnc(NS(=O)(=O)c2ccc(N)cc2)s1
not listed: [20]
inactive: all other assays above

CCCOC(=O)C(C)O (stereo not given)
not listed: [19] | [20]
inactive: all other assays above

O=C(O)CCSSCCC(=O)O
not listed: [12] | [19] | [20]
inactive: all other assays above

CC(C)NCC(O)COc1ccc(COCCOC(C)C)cc1 (stereo not given)
not listed: [19]
inactive: all other assays above

Cc1ccc2ccc(Cl)cc2n1
not listed: [12] | [16] | [17] | [20]
inactive: all other assays above

CCN(C)C(=O)Oc1cccc([C@H](C)N(C)C)c1
not listed: [19]
inactive: all other assays above

Nc1ccc(S(=O)(=O)Nc2ccc(Cl)nn2)cc1
not listed: [18]
inactive: all other assays above

Cc1ccc2c(c1)OCC(=O)CO2
not listed: [11] | [20]
inactive: all other assays above

O=C1c2ccccc2C(=O)N1CCl
not listed: [16] | [19] | [20]
inactive: all other assays above

C=C(C)C(=O)OCCN(CC)CC
not listed: [12] | [16] | [18] | [20]
inactive: all other assays above

O=C(OCC(COC(=O)c1cccnc1)(COC(=O)c1cccnc1)COC(=O)c1cccnc1)c1cccnc1
inactive: all assays above

O=C(CCN1CCN(CCO)CC1)N1c2ccccc2Sc2ccc(C(F)(F)F)cc21
not listed: [12] | [16] | [17] | [20]
inactive: all other assays above
